Reference: PubChem BioAssay (NCATS)
Inconclusive results are not listed. The source made the active and inactive calls. Unless noted, calls follow the shape of the dose curve; as a rule, active = well fitted curve in the direction sought with a large enough effect; inconclusive = small, poorly fitted or top-dose-only effect, or another doubt; inactive = no such curve, though single readings can be large; an effect the other way counts as inactive or inconclusive.

What was measured:
[1] = biological target: Peptidyl-prolyl cis-trans isomerase NIMA-interacting 1 (Homo sapiens) (UniProt Q13526); assay: qHTS Validation Assay to Find Inhibitors of Pin1 (AID 504536; active = well fitted inhibition curve with a large enough effect in the polarisation, with a control signal flat, not every such curve was filed as active; the % refers to the polarisation; also: potency is read from the fitted curve at half-maximal effect)
Sequence of Peptidyl-prolyl cis-trans isomerase NIMA-interacting 1 (Homo sapiens) (Q13526 whole entry, looked up): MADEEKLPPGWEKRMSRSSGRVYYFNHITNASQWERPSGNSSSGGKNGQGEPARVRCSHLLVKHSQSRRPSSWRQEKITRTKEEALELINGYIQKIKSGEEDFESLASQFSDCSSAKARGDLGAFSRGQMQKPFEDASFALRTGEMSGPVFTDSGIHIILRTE
Outline: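 Fluorescence polarization competition: compounds (titration) displace HiFluor-488-labeled Pin1-1b peptide from Pin1 (0.3 uM final) in pH 7.5 HEPES buffer with DTT, 10 min at room temperature; %Activity normalized to no-enzyme wells, curves fitted.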

[2] = biological target: Phosphoglycerate kinase, glycosomal (Trypanosoma brucei brucei) (UniProt P07378); assay: qHTS Validation Assay to Find Inhibitors of Phosphoglycerate Kinase (AID 504547); also: potency is read from the fitted curve at half-maximal effect
Sequence of Phosphoglycerate kinase, glycosomal (Trypanosoma brucei brucei) (P07378 whole entry, looked up): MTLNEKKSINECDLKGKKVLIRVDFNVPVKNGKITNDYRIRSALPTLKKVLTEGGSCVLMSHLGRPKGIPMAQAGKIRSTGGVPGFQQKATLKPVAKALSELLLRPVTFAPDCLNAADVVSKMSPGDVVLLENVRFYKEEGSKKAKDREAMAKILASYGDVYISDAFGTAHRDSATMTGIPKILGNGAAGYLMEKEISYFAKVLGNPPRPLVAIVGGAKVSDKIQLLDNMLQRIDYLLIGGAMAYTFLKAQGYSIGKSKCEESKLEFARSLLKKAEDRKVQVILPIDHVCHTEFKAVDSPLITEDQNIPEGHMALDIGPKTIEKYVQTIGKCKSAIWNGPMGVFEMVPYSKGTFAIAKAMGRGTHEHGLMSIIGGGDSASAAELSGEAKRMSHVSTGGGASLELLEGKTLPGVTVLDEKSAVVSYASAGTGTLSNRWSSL
Outline: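 Substrate/PGK mix plus compound; reaction started with GAPDH (100nM final) to form 1,3-BPG; 60 min RT; Kinase-Glo Plus 10 min; luminescence. TEA 100mM pH 7.6, MgCl2 5mM, Tween-20 0.01%.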

[3] = biological target: phosphoglycerate mutase (Leishmania major) (UniProt Q4Q090); assay: qHTS Validation Assay to Find Inhibitors of Phosphoglycerate Mutase (AID 504548); conditions: Potency: inhibition qHTS; also: series mostly up to about 58 µM
Sequence of phosphoglycerate mutase (Leishmania major) (Q4Q090 1-553): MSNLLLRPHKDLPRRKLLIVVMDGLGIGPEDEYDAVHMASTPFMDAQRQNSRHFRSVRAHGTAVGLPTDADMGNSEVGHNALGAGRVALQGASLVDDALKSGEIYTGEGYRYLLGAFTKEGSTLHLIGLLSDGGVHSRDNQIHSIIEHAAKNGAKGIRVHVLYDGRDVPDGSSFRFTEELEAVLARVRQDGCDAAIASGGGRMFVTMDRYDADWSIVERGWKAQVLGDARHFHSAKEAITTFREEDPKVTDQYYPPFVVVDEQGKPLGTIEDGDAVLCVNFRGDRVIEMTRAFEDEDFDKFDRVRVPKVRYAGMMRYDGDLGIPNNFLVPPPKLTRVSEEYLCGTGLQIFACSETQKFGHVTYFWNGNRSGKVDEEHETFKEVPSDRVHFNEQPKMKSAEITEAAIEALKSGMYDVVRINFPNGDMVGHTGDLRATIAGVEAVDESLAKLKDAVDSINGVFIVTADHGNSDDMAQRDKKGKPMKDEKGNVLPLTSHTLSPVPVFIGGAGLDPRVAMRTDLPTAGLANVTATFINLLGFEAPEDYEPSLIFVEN
Outline: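 Lm PGAM 1.25nM final; 100 mM TEA pH 7.6, 5 mM MgCl2, 0.01% Tween-20; 45 min RT; Kinase-GloPlus, 10 min; end-point luminescence. Enzyme-free wells as negative controls.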

[4] = qHTS for Inhibitors of ATXN expression: Validation of Cytotoxic Assay (AID 588349); also: potency is read from the fitted curve at half-maximal effect
Outline: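 HEK293 cells were dosed with titrated compounds for 72 hr at 37 degrees C. Viability was read by CellTiter Glo luminescence, with intracellular ATP as the marker of cell survival.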

[5] = biological target: Ubiquitin carboxyl-terminal hydrolase 1 (Homo sapiens) (UniProt O94782); assay: Inhibitors of USP1/UAF1: Pilot qHTS (AID 504865); also: nearly all actives have a fitted effect of over 35% in size; also: potency is read from the fitted curve at half-maximal effect
Sequence of Ubiquitin carboxyl-terminal hydrolase 1 (Homo sapiens) (O94782 whole entry, looked up): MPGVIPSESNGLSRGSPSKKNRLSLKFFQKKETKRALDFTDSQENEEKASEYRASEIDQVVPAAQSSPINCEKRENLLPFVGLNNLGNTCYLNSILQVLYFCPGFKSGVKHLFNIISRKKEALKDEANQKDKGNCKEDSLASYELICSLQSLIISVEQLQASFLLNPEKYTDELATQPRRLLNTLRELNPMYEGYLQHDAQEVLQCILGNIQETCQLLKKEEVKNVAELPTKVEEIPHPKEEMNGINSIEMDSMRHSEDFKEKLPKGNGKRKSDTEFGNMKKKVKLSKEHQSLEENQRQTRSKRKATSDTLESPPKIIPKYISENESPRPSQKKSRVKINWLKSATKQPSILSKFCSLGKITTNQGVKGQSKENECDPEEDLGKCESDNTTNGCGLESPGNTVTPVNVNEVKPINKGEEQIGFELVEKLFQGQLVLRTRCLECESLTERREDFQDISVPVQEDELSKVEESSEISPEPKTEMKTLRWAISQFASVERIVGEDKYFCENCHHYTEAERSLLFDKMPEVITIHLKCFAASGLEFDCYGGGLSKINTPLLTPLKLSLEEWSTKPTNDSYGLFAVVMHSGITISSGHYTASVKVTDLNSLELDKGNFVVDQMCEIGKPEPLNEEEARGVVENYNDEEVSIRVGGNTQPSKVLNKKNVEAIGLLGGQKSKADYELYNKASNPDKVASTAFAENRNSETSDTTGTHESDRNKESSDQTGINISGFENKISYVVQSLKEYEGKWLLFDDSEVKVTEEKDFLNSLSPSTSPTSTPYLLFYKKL
Outline: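 1nM USP1/UAF1 + cpd, 15 min RT; start w/ Ub-Rho 150nM final; kinetic FL 480/540 nm, 6 reads q60 s. Buffer 50mM HEPES pH 7.8, 0.5mM EDTA, 1mM TCEP, 0.01% Tween-20, 0.1 mg/ml BSA.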

[6] = qHTS for Inhibitors of ATXN expression: Validation (AID 588378); also: nearly all actives have a fitted effect of over 75% in size; also: potency is read from the fitted curve at half-maximal effect
Outline: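 Cells: HEK293-ATXN2-FFLuc, phenol-red free DMEM, 2 h attachment. Compound pin-transfer, 24 h, 37 degrees C, 5% CO2. CellTiter-Fluor 30 min, Ex405/Em525; Bright-Glo 5 min, luminescence 2 s exposure.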

[7] = biological target: DNA dC->dU-editing enzyme APOBEC-3G (Homo sapiens) (UniProt Q9HC16); assay: qHTS for inhibitors of Vif-A3G interactions: Validation (AID 588379)
Sequence of DNA dC->dU-editing enzyme APOBEC-3G (Homo sapiens) (Q9HC16 whole entry, looked up): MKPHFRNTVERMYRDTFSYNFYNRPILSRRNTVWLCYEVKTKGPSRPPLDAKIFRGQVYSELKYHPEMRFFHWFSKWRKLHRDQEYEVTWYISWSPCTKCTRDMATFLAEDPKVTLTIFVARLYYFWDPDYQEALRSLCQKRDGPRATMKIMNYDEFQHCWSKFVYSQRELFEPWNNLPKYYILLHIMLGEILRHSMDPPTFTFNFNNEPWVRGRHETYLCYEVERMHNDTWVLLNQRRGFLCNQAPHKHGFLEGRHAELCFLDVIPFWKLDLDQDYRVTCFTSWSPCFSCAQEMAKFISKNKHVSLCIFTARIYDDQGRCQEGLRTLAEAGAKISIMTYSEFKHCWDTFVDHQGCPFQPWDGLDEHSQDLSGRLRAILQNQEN
Outline: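 HeLa cells stably expressing Vif and A3G-eYFP, 700 cells/well, incubated overnight at 37 deg C, then exposed to compound overnight at 37 deg C. Inhibition of Vif-mediated degradation read as increased yellow fluorescence (Ex 488/Em 500-530) by laser-scanning cytometry.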

[8] = qHTS assay for small molecule antagonists of peroxisome proliferator-activated receptor delta signaling (AID 588535; active = well fitted inhibition curve with a large enough effect in the signal ratio, with a control signal flat, not every such curve was filed as active; the % refers to the signal ratio; also: potency is read from the fitted curve at half-maximal effect;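 as to max response: cells co-treated with a PPAR-delta agonist as stimulator during compound exposure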); conditions: HEK293T PPARd-UAS-bla, beta-lactamase FRET ratio, 18 h; 460 nm channel
Outline: (§1)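 GeneBLAzer PPAR-delta-UAS-bla HEK293T cells in medium with 2% charcoal/dextran FBS were preincubated 5 hrs at 37 C, then given compounds, incubated 18 hrs at 37 C, and read by CCF4 beta-lactamase fluorescence; IC50 from Hill fits.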

[9] = biological target: Peroxisome proliferator-activated receptor delta (Homo sapiens) (UniProt Q03181); assay: as above
Sequence of Peroxisome proliferator-activated receptor delta (Homo sapiens) (Q03181 whole entry, looked up): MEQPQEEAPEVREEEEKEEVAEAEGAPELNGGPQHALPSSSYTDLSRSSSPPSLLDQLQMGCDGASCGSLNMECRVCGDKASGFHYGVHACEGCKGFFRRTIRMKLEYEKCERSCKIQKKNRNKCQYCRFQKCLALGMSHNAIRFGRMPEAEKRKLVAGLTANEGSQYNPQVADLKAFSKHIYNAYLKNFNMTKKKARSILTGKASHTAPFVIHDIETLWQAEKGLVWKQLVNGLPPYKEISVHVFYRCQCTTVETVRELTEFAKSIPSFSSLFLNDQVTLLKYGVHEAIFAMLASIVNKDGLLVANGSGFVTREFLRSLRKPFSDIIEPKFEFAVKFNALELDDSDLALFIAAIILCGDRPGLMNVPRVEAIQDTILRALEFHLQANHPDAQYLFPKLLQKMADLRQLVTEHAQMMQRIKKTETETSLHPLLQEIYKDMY
Outline: as §1

[10] = biological target: Vitamin D3 receptor (Homo sapiens) (UniProt P11473); assay: qHTS assay for small molecule agonists of vitamin D receptor signaling (AID 588543; calls by dose curve)
Sequence of Vitamin D3 receptor (Homo sapiens) (P11473 whole entry, looked up): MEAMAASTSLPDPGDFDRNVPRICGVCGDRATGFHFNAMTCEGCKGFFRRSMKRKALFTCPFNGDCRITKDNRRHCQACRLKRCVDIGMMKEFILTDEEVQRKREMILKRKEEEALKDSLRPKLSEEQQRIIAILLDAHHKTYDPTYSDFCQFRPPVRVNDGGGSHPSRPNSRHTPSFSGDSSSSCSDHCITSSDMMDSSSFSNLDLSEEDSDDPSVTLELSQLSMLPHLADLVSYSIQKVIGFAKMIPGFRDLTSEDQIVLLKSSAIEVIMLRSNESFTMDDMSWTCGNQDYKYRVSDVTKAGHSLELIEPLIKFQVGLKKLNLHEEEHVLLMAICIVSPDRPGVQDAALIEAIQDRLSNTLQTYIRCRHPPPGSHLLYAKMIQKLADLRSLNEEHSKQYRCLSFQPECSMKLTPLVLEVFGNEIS
Outline: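 β-lactamase reporter, VDR-UAS-bla HEK293T, agonist mode. Cells plated 5 h at 37 °C, compound titration 16 h at 37 °C, CCF4 dye 2 h RT, ratio 460/530 nm. Hill fit → EC50, efficacy vs 50 nM 1α,25-(OH)2D3.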

Fc1ccc(C(OCCCc2cnc[nH]2)c2ccc(F)cc2)cc1
inactive: Potency [1] | Potency [2] | Potency [3] | Potency [4]

O=S(=O)(c1cccc2c(I)cccc12)N1CCCNCC1
active: Potency [6] 12.6 µM
inactive: Potency [1] | Potency [2] | Potency [3] | Potency [5]

O=C1O/C(=C/Br)CCC1c1cccc2ccccc12 (stereo unspecified)
active: Potency [4] 31.6 µM | Potency [6] 25.1 µM
inactive: Potency [1] | Potency [2] | Potency [3]

C[C@@H](NC(=O)/C(C#N)=C/c1ccc(O)c(O)c1)c1ccccc1
inactive: Potency [1] | Potency [2] | Potency [3] | Potency [5] | Potency [6] | Potency [7]

CCOC(=O)C1=C(C)NC(C)=C(C(=O)OCC)C1c1c(F)c(F)c(F)c(F)c1F
inactive: Potency [1] | Potency [2] | Potency [3] | Potency [4] | Potency [6]

CSc1ccccc1N1CCN(CCCCCC(=O)NC2CCCc3ccccc32)CC1 (stereo unspecified)
active: Potency [6] 22.4 µM
inactive: Potency [1] | Potency [2] | Potency [3] | Potency [5]

NC(CCCP(=O)(O)O)C(=O)O (stereo unspecified)
inactive: Potency [1] | Potency [2] | Potency [3] | Potency [4] | Potency [6]

CC1OC1P(=O)(O)O (stereo unspecified)
inactive: Potency [1] | Potency [2] | Potency [3] | Potency [4] | Potency [6]

CCCCCCCC/C=C\CCCCCCCC(=O)NCCO
inactive: Potency [1] | Potency [2] | Potency [3] | Potency [4] | Potency [6] | Potency [7]

C#CCN1C(C)=C(C(=O)OC)C(c2cccc([N+](=O)[O-])c2)C(C(=O)OCC)=C1C (stereo unspecified)
inactive: Potency [1] | Potency [2] | Potency [3] | Potency [4] | Potency [6]

c1cnc2c(c1)ccc1cccnc12
inactive: Potency [1] | Potency [2] | Potency [3] | Potency [5] | outcome [10]
active: Potency [6] 3.55 µM | Potency [9] 17.8 µM
-78.3%: max response [8]

COc1cc(SC)ccc1C(=O)N1CCC(Cc2ccccc2)CC1
inactive: Potency [1] | Potency [2] | Potency [3] | Potency [4]

O=P(O)(O)C(Cl)(Cl)P(=O)(O)O
active: Potency [1] 26.9 µM
inactive: Potency [2] | Potency [3] | Potency [4] | Potency [6]

COc1ccc(/C=C/C(=O)Nc2ccccc2C(=O)O)cc1OC
inactive: Potency [1] | Potency [2] | Potency [3] | Potency [4]

Cc1ccc(S(=O)(=O)/C=C/C#N)cc1
inactive: Potency [1] | Potency [2] | Potency [3] | Potency [5]
active: Potency [6] 10 µM

Oc1cc(O)cc(/C=C/c2ccc(O)c(O)c2)c1
inactive: Potency [1] | Potency [3] | Potency [5] | Potency [6]
active: Potency [2] 23.9 µM

C#C[C@]1(O)CC[C@H]2[C@@H]3CCC4=Cc5oncc5CC4(C)[C@H]3CCC21C (stereo partly specified)
inactive: Potency [1] | Potency [2] | Potency [3] | Potency [4] | Potency [6]

CCCCC/C=C\CC(O)/C=C/c1cccc(CC(O)CCCCO)n1 (stereo unspecified)
inactive: Potency [1] | Potency [2] | Potency [3] | Potency [4] | Potency [6]

Cc1cc(NC(=O)Nc2ccc3c(ccn3C)c2)sn1
inactive: Potency [1] | Potency [2] | Potency [3] | Potency [5] | Potency [6] | Potency [7]

CNCC[C@H](Oc1ccc(C(F)(F)F)cc1)c1ccccc1
inactive: Potency [1] | Potency [2] | Potency [3] | Potency [5] | Potency [7]

CCCC1(C)C(C#N)(C#N)C1(C#N)C#N
active: Potency [5] 10 µM
inactive: Potency [1] | Potency [2]

Nc1ncnc2c1ncn2[C@@H]1O[C@H](COP(=O)(O)CP(=O)(O)OP(=O)(O)O)[C@@H](O)[C@H]1O
inactive: Potency [2] | Potency [3] | Potency [5] | Potency [4] | Potency [6]

N#C/C(=C\c1c[nH]c2ccccc12)C(=O)c1ccc(O)c(O)c1
inactive: Potency [3] | Potency [5] | Potency [4] | Potency [6]

CCN(CC)c1ncnc2c1ncn2[C@@H]1O[C@H](COP(=O)(O)OP(=O)(O)C(Br)(Br)P(=O)(O)O)[C@@H](O)[C@H]1O
inactive: Potency [2] | Potency [3] | Potency [5] | Potency [4] | Potency [6]

N#C/C(=C\c1ccc(-c2cc(Cl)ccc2Cl)o1)C(=O)Nc1cccc2ncccc12
inactive: Potency [2] | Potency [3]
active: Potency [5] 15.8 µM

CN=c1nc(-c2ccccc2)n(-c2ccccc2)s1
inactive: Potency [1] | Potency [2] | Potency [5]

CSc1nc(N)c2ncn([C@@H]3O[C@H](COP(=O)(O)OP(=O)(O)OP(=O)(O)O)[C@@H](O)[C@H]3O)c2n1
inactive: Potency [2] | Potency [3] | Potency [5] | Potency [4] | Potency [6]

COc1ccccc1N1CCN(CCCCNS(=O)(=O)c2cccc3c(N(C)C)cccc23)CC1
inactive: Potency [2] | Potency [3] | Potency [5]

CCOC(=O)N1CCN(/[N+]([O-])=N/Oc2ccc([N+](=O)[O-])cc2[N+](=O)[O-])CC1
inactive: Potency [1] | Potency [2] | Potency [3] | Potency [6]

O=C1NC(O)=NC1(c1ccccc1)c1ccccc1
inactive: Potency [2] | Potency [3] | Potency [5]

O=C1/C(=C/c2ccsc2)CC/C1=C\c1cccs1
inactive: Potency [1] | Potency [2] | Potency [5] | Potency [4] | Potency [6]
